From PubChem
The full list was thinned out, with hits kept by preference.
hDAT+cocaine – changed hDAT dopamine uptake under cocaine IC80, either direction, primary screen, cocaine antagonist project, cell-based, LLC-PK1 hDAT, [14C]-dopamine uptake, MLSMR; B-score at 10 µM; LLC-PK1 hDAT cells, [14C]-dopamine uptake with cocaine IC80; actives deviate in either direction; Sodium-dependent dopamine transporter (Homo sapiens), Q01959; hit rate 1.3% among 110,000;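 active means Z score or B-score, a plate-position-corrected score, falls beyond the plate's 99.7% confidence bounds, in either direction; inactive means both scores lie inside the 99.7% bounds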;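 further: scored against the spread of the other compound wells on the same plate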
D1 allo mod – D1 CRE-luciferase signal change, two-sided – cell-based, HEK293 D1, dopamine EC30, D1 allosteric modulator project, primary screen; dopamine EC30 potentiation; actives deviate in either direction; hit rate 5.9% among 58,000; AID 641, 2007; B-score at 10 µM;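 active means luminescence count or its row- and column-corrected plate score outside the 99.7% band of the plate's sample wells, on either side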
Mac1 fbg enh – enhancers of CD11b/CD18 adhesion to fibrinogen, primary screen, K562 cells, luminescence; Integrin beta-2 (Homo sapiens) + Integrin alpha-M (Homo sapiens), P05107+P11215; ATPlite luminescence; activation, % at 10 µM; hit rate 0.07% among 93,000; AID 1499, 2009;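 active means 10 µM primary screen giving 50% or more activity, confirmed by 40% or more on retest at that dose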
Pyk2 oligo antag – antagonists of Pyk2 self-association, primary screen, Q293 cells, FERM NanoBiT luminescence, HTS; hit rate 0.83% among 99,000; Protein-tyrosine kinase 2-beta (Homo sapiens), Q14289; z-score (the deposit names both 25 µM and 10 µM); AID 1347419, 2020; active compounds read low;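 active means Z-score of -3 or lower, scaled per plate to the spread of control and sample wells; inactive means z-score above -3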;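 further: negative z-score means lost luminescence so less FERM oligomerization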
FAK inh – FAK kinase inhibitors, primary screen, biochemical | inhibition, %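 (tested at 7 µM)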 | Focal adhesion kinase 1 (Homo sapiens), Q05397 | hit rate 0.84% among 97,000 | biochemical FAK kinase activity assay; in the data active means inhibition above about 19%;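 further: 0% = DMSO and 100% = reference compound high control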
Target sequence (Q05397 whole entry, looked up): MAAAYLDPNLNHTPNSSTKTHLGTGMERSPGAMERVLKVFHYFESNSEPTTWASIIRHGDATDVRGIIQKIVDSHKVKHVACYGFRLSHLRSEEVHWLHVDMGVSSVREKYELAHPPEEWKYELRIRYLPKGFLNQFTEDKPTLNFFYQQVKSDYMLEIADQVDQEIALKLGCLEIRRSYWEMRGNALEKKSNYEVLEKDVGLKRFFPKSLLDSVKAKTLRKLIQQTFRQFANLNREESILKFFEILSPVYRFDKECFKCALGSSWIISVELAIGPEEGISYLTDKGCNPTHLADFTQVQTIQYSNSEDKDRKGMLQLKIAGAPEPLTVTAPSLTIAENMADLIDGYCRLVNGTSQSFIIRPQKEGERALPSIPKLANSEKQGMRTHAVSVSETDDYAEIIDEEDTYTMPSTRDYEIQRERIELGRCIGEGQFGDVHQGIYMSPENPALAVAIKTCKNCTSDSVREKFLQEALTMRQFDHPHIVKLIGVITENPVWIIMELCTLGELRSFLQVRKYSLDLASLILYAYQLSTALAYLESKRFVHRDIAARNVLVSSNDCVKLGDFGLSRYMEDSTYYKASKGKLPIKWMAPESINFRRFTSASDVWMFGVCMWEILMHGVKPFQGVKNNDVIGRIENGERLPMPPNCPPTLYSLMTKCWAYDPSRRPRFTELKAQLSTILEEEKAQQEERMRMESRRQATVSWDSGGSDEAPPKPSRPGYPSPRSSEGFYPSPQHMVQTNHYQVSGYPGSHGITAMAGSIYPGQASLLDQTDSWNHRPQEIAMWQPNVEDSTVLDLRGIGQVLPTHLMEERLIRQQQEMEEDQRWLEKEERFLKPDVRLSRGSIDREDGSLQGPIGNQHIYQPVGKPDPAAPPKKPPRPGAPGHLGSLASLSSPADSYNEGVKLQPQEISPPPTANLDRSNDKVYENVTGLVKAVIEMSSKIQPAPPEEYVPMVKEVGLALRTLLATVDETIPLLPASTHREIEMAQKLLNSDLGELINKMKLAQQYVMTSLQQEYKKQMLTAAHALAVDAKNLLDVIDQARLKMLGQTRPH
CD11b adhes inh – inhibitors of CD11b/CD18 adhesion to fibrinogen, primary screen, K562 cells, luminescence | Integrin beta-2 (Homo sapiens) + Integrin alpha-M (Homo sapiens), P05107+P11215 | ATPlite luminescence; Mn2+ added to activate the integrin | inhibition, % at 10 µM | hit rate 0.54% among 93,000 | AID 1497, 2009;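 active means primary inhibition of 50% or more at 10 µM, then 40% or more on retest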
D1 mod confirm – D1 receptor positive allosteric modulators, retest, confirmation, cell-based, HEK293 D1, CRE-luciferase, duplicate | luminescence at 10 µM | AID 642, 2007 | dopamine EC30 potentiation; active compounds read high | hit rate 88% among 2,200 | shares compounds with D1 allo mod;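 active means luminescence in either of two replicates above the same-plate mean plus 3 SD of the low-dose dopamine control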
D1 no dopamine – D1 receptor agonism without dopamine, confirmation, mechanism study for D1 allosteric modulator project, cell-based, HEK293 D1, CRE-luciferase, secondary assay 1. shares compounds with D1 allo mod. luminescence, no dopamine; active compounds read high. luminescence at 10 µM. hit rate 0.8% among 1,900; in the data active means luminescence above about 3900
Isoprot counter – counter-screen for D1 modulators: isoproterenol response in HEK293 cells. shares compounds with D1 allo mod. HEK293 D1 CRE-luciferase, isoproterenol EC30 counter-screen. calls only at 10 µM. hit rate 63% among 2,200. AID 647;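 active means luminescence in either replicate above plate mean of wells with a partly effective reference agonist dose plus 3 SD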;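 further: isoproterenol raises cAMP through native beta-adrenoceptor Gs so signal bypasses D1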
Active calls of the source: *; i = inactive; . = no result given; + = active, no number.

SMILES	hDAT+cocaine	D1 allo mod	Mac1 fbg enh	Pyk2 oligo antag	FAK inh	CD11b adhes inh	D1 mod confirm	D1 no dopamine	Isoprot counter
COC1(OC)N=C(N)C2(C#N)C(c3cccc(Oc4ccccc4)c3)C12C#N (configuration not stated)	0.98	19*	1	-0.12	0	-10	16148*	1756	+
Fc1ccc(-c2nc3nc4ccccc4nc3n2Cc2ccco2)cc1	0.0044	0.32	-4	-0.95	-7	6	.	.	.
COc1cc(N/C(=N/S(=O)(=O)c2ccccc2)c2ccccc2)ncn1	0.16	6.4*	-3	-0.55	2	40	14612*	1720	i
C=CCNc1nc(N)c(C(=O)c2ccc3c(c2)OCO3)s1	0.44	18*	-4	0.2	10	-16	14852*	1788	+
C/C(Cl)=C/Cn1c(SC(C)C)nc2c1c(=O)[nH]c(=O)n2C	-0.37	32*	15	0.36	4	-5	17228*	1588	+
CCSc1nc2ccccc2n1Cc1nc(N)nc(N(C)C)n1	0.62	5.2*	-3	0.06	-4	-20	10584*	.	+
Cc1nc(-c2ccccc2O)n(S(=O)(=O)N(C)C)n1	-1.5	5.5*	2	0.23	0	-38	8136*	1504	+
O=C(OCCN=C1NS(=O)(=O)c2ccccc21)c1ccccc1	0.73	.	-5	0.72	1	-6	.	.	.
COc1ccc(/C=N/NC(=O)Cc2csc(Nc3cccc(C(F)(F)F)c3)n2)cc1C	3	.	3	-0.4	-3	-14	.	.	.
CC(Sc1nc(N2CCOCC2)c2c(c1C#N)CC(C)(C)OC2)C(=O)Nc1ccccc1 (configuration not stated)	-0.24	5.2*	.	-1.3	-3	.	9724*	1700	+
CN(Cc1ccccc1)Cc1nc2c(c(=O)n(C)c(=O)n2C)n1Cc1ccc(F)cc1	-0.32	-0.14	10	-1	7	-6	.	.	.
CCNc1nc(C)cc(COC)c1C#N	-0.87	4.7*	3	-0.12	2	-13	10012*	.	+
CC(=O)c1cc(OC(=O)c2ccncc2)ccc1OC(=O)c1ccncc1	-1.1	-0.28	-5	0.04	1	4	.	.	.
Cc1ccc(NC(=O)CSc2ccc3nnc(CCNC(=O)c4ccccc4)n3n2)c(C)c1	.	.	8	.	.	-8	.	.	.
CCCCn1c(NC(C)CC)nc2c1c(=O)[nH]c(=O)n2C (configuration not stated)	1	11*	-3	-0.68	-2	-13	21532*	1912	+
O=c1c2ccccc2nc(SCc2cccc(F)c2)n1Cc1ccco1	1.3	5.2*	.	-0.33	2	.	10716*	1512	i
c1ccc(-c2nc(NCc3ccco3)c3oc4ccccc4c3n2)cc1	-0.004	.	.	-1.3	-3	.	.	.	.
CCCn1c(SCC(=O)c2cc(OC)ccc2OC)nc2c1c(=O)n(C)c(=O)n2C	.	1.7	-4	0.18	-3	-7	.	.	.
CCOC(=O)c1ccc2nc(NC(=O)C(C)C)sc2c1	0.55	5.4*	.	.	.	.	7532	1532	i
CC(C)c1ccc(-c2nc(N3CCCCC3)[nH]c(=O)c2C#N)cc1	-0.24	5.5*	.	0.61	-1	.	19464*	1772	i
Cc1ccc(-n2ncc(C#N)c2/N=C/N2CCCCCC2)cc1	0.46	20*	-4	-0.08	.	4	17800*	1536	+
c1ccc(-c2n[nH]nc2-c2ccccc2)cc1	0.94	17*	5	-0.58	3	-16	18456*	.	+
COC(=O)c1c(N)c(C#N)c2n1CCCCC2	-0.77	3.8*	2	1.2	3	-1	7512*	.	i
COc1nc(-c2ccncc2)nc2ccccc12	0.2	.	.	-0.13	2	.	.	.	.
Cc1ccc(CN2CCNC(=O)C2CC(=O)O)o1 (configuration not stated)	0.67	0.94	1	.	-5	-53	.	.	.
SMILES	hDAT+cocaine	D1 allo mod	Mac1 fbg enh	Pyk2 oligo antag	FAK inh	CD11b adhes inh	D1 mod confirm	D1 no dopamine	Isoprot counter
Cc1ccc(CNC(=O)c2ccc3c(c2)S(=O)(=O)c2ccccc2C3=O)o1	-0.059	.	.	.	.	.	.	.	.
Cn1c(=O)[nH]c(=O)c2c1nc(N1CCOCC1)n2CCSc1nc2ccccc2[nH]1	1.1	.	.	-0.27	-9	.	.	.	.
Cc1cc(C)c2c3c(sc2n1)C1(CCSCC1)C(C#N)=C(N)O3	-1	-0.51	.	-0.19	2	.	.	.	.
Cc1ccc2nc(SCC(=O)Nc3cc([N+](=O)[O-])ccc3F)[nH]c2c1	.	.	-1	.	.	1	.	.	.
CC(C)c1noc2ncc(C(=O)c3cc(Cl)cc(Cl)c3O)cc12	-0.49	.	-11	-1.5	-5	95*	.	.	.
COc1nc(Nc2ccc(OC)c(Cl)c2)nc(OC)n1	0.024	4.3*	6	-0.91	0	-7	10816*	1484	+
Cc1c(NC(=O)C(C)OC(=O)[C@@H](NC(=O)c2ccccc2)C(C)C)c(=O)n(-c2ccccc2)n1C (some centres not stated)	0.13	.	.	0.03	1	.	.	.	.
COc1cc(-c2nc(S(=O)(=O)c3ccc(C)cc3)c(N3CCOCC3)o2)cc(OC)c1OC	.	5.4*	0	0.94	-6	0	8652*	1408	+
Cc1ccccc1OCC1CN(CN2CCOCC2)C(=O)O1 (configuration not stated)	-0.046	-0.27	-3	1.4	4	4	.	.	.
Cc1cccc2cc(CN(C(=S)NCC(C)C)C3CCCC3)c(=O)[nH]c12	.	.	-1	.	.	0	.	.	.
COc1ccc(C(=O)N=c2sc3c(C)ccc(OC)c3n2C)cc1	-0.12	.	-2	.	-4	37	.	.	.
COc1cccc(Nc2ncccc2C(=O)NCc2ccccc2)c1	2.9	11*	10	-0.6	3	-11	21276*	1540	+
CCCNC(=O)COc1ccc(S(=O)(=O)Nc2ccc(C)cc2)cc1	1.3	.	2	0.84	0	-4	.	.	.
CCN(CC)S(=O)(=O)c1ccc(C2CNC(=O)C2)cc1 (configuration not stated)	-0.25	-0.35	-2	.	2	-8	.	.	.
